Measured values taken from PubChem BioAssay AID1159580 (chemical genetic matrix, 2015).
Where “and” joins values, the source holds several entries; their conditions need not be identical. Identical values can stand only once. In all, about 5,500 compounds went through this assay and about 2,000 (36%) were called active. Roughly 18% stayed inconclusive and do not appear here. Cut-off read from the data, not from the text of the source: active = normalized growth mostly below about 0.91 (no sharp cut-off); inconclusive = no clear call, values can overlap the other calls; inactive = mostly above about 0.92. The list shows a part of the results.

Experiment: chemical genetic growth profiling, strain panel (AID 1159580);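 note: tested at 20 µM; growth read once vehicle control cultures reached saturation at 30 °C; 1 = growth at the plate median or of vehicle wells; lower values mean less growth of the strain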
Settings: S. cerevisiae deletion strains, growth OD

Measured: normalized growth

CCOc1ccc(C(=O)c2cc(O)c(OC)c(OC)c2O)cc1
inactive: locus YAL021C, strain ccr4, active compounds read low 1 | locus YAL026C, strain drs2, active compounds read low 0.941 | locus YAL030W, strain snc1, active compounds read low 0.993 | locus YBL061C, strain skt5, active compounds read low 0.998 | locus YBR009C, strain hhf1, active compounds read low 0.938 | locus YBR021W, strain FUR4, active compounds read low 1.06 | locus YBR023C, strain chs3, active compounds read low 0.997 | locus YBR171W, strain sec66, active compounds read low 0.981 | locus YBR229C, strain ROT2, active compounds read low 1.01 | locus YBR231C, strain swc5, active compounds read low 0.987 | locus YBR279W, strain paf1, active compounds read low 1 | locus YCL011C, strain gbp2, active compounds read low 0.998 | locus YCL016C, strain dcc1, active compounds read low 1 | locus YCL029C, strain bik1, active compounds read low 1.01 | locus YCL061C, strain MRC1, active compounds read low 1 | locus YCL069W, strain vba3, active compounds read low 0.997 | locus YCR088W, strain abp1, active compounds read low 0.997 | locus YDL005C, strain med2, active compounds read low 1.01 | locus YDL035C, strain GPR1, active compounds read low 1.02 | locus YDL040C, strain nat1, active compounds read low 1.01 | locus YDL074C, strain BRE1, active compounds read low 1.11 | locus YDL101C, strain DUN1, active compounds read low 1.01 | locus YDL134C, strain PPH21, active compounds read low 1.01 | locus YDL185W, strain tfp1, active compounds read low 1.01 | locus YDL192W, strain arf1, active compounds read low 0.957 | locus YDR001C, strain nth1, active compounds read low 0.999 | locus YDR069C, strain doa4, active compounds read low 0.969 | locus YDR101C, strain arx1, active compounds read low 1 | locus YDR150W, strain NUM1, active compounds read low 1.01 | locus YDR159W, strain sac3, active compounds read low 0.97 | locus YDR162C, strain NBP2, active compounds read low 0.983 | locus YDR195W, strain ref2 1.05 | locus YDR297W, strain sur2, active compounds read low 0.995 | locus YDR318W, strain mcm21, active compounds read low 0.99 | locus YDR334W, strain swr1, active compounds read low 0.987 | locus YDR335W, strain msn5, active compounds read low 0.999 | locus YDR388W, active compounds read low 1.02 | locus YDR502C, strain sam2, active compounds read low 1.02 | locus YEL003W, strain gim4, active compounds read low 0.986 | locus YEL037C, strain rad23, active compounds read low 0.99 | locus YEL061C, strain CIN8 (second series), active compounds read low 0.992 | locus YER015W, strain faa2, active compounds read low 0.999 | locus YER016W, strain bim1, active compounds read low 0.995 | locus YER110C, active compounds read low 1.03 | locus YER111C, strain swi4, active compounds read low 0.989 | locus YER155C, strain BEM2, active compounds read low 0.995 | locus YER167W, strain BCK2, active compounds read low 1 | locus YFR010W, strain ubp6, active compounds read low 0.98 | locus YGL078C, strain dbp3, active compounds read low 1.03 | locus YGL086W, strain mad1, active compounds read low 0.964 | locus YGL167C, strain pmr1, active compounds read low 1 | locus YGL173C, strain kem1, active compounds read low 0.988 | locus YGL227W, strain vid30, active compounds read low 1.01 | locus YGL240W, strain doc1, active compounds read low 0.985 | locus YGL248W, strain PDE1, active compounds read low 1.04 | locus YGL253W, strain hxk2, active compounds read low 1.01 | locus YGR135W, strain pre9, active compounds read low 1.01 | locus YGR252W, strain gcn5, active compounds read low 1.03 | locus YHR013C, strain ard1, active compounds read low 0.985 | locus YHR027C, strain rpn1, active compounds read low 0.991 | locus YHR030C, strain SLT2, active compounds read low 1 and 0.941 | locus YHR079C, strain IRE1 (second series), active compounds read low 1.03 | locus YHR079C, strain IRE1, active compounds read low 0.938 | locus YHR094C, strain hxt1, active compounds read low 1.01 | locus YHR129C, strain ARP1, active compounds read low 1.03 | locus YHR142W, strain chs7, active compounds read low 0.931 | locus YHR200W, strain rpn10, active compounds read low 1.02 | locus YIL066C, strain RNR3, active compounds read low 1.03 | locus YIL073C, strain SPO22, active compounds read low 1.01 | locus YIL125W, strain kgd1, active compounds read low 0.995 | locus YIR030C, strain dcg1, active compounds read low 1.01 | locus YJL092W, strain hpr5, active compounds read low 1 | locus YJL095W, strain BCK1 (second series), active compounds read low 0.938 | locus YJL095W, strain BCK1, active compounds read low 1.05 and 0.949 | locus YJL115W, strain asf1, active compounds read low 1 | locus YJL129C, strain trk1, active compounds read low 0.955 | locus YJL134W, strain LCB3, active compounds read low 0.994 | locus YJL154C, strain vps35, active compounds read low 1 | locus YJL164C, strain tpk1, active compounds read low 0.969 | locus YJL166W, strain qcr8, active compounds read low 0.974 | locus YJL168C, strain set2, active compounds read low 1.01 | locus YJL187C, strain SWE1 (second series), active compounds read low 1.03 | locus YJL187C, strain SWE1, active compounds read low 0.991 | locus YJR043C, strain POL32, active compounds read low 1.06 | locus YJR066W, strain TOR1, active compounds read low 0.882 | locus YJR075W, strain HOC1, active compounds read low 1 | locus YKL009W, strain mrt4, active compounds read low 1.02 | locus YKL068W, active compounds read low 0.988 | locus YKL085W, strain MDH1 (second series), active compounds read low 0.985 | locus YKL085W, strain MDH1, active compounds read low 0.985 | locus YKL160W, strain elf1, active compounds read low 0.966 | locus YKL190W, strain CNB1, active compounds read low 1.01 | locus YKR001C, strain vps1, active compounds read low 0.959 | locus YKR026C, strain gcn3, active compounds read low 0.997 | locus YKR091W, strain srl3, active compounds read low 0.999 | locus YLL001W, strain dnm1, active compounds read low 0.989 | locus YLL026W, active compounds read low 1.01 | locus YLL041C, strain sdh2, active compounds read low 1 | locus YLR027C, strain aat2, active compounds read low 0.99 | locus YLR039C, strain RIC1, active compounds read low 0.871 | locus YLR058C, strain SHM2, active compounds read low 1.03 | locus YLR102C, strain apc9, active compounds read low 1.01 | locus YLR221C, strain rsa3, active compounds read low 0.984 | locus YLR258W, strain gsy2, active compounds read low 0.989 | locus YLR262C, strain YPT6, active compounds read low 0.625 | locus YLR268W, strain sec22, active compounds read low 0.974 | locus YLR330W, strain CHS5, active compounds read low 1 | locus YLR342W, strain FKS1 (second series), active compounds read low 0.952 | locus YLR342W, strain FKS1, active compounds read low 0.995 | locus YLR357W, strain rsc2, active compounds read low 1.02 | locus YLR370C, strain arc18, active compounds read low 0.994 | locus YLR371W, strain rom2, active compounds read low 0.963 | locus YLR384C, strain iki3, active compounds read low 0.999 | locus YLR418C, strain cdc73, active compounds read low 1.04 | locus YML016C, strain PPZ1, active compounds read low 1.01 | locus YML032C, strain rad52, active compounds read low 1.03 | locus YML120C, strain ndi1, active compounds read low 0.986 | locus YML124C, strain tub3, active compounds read low 1.01 | locus YMR058W, strain fet3, active compounds read low 0.981 | locus YMR078C, strain ctf18, active compounds read low 1.03 | locus YMR125W, strain sto1, active compounds read low 1.01 | locus YMR129W, active compounds read low 1 | locus YMR205C, strain PFK2, active compounds read low 0.932 | locus YMR223W, strain ubp8, active compounds read low 0.981 | locus YMR231W, strain pep5, active compounds read low 0.999 | locus YMR263W, strain SAP30, active compounds read low 0.997 | locus YMR307W, strain GAS1, active compounds read low 0.929 | locus YNL067W, strain RPL9B, active compounds read low 1 | locus YNL183C, strain NPR1, active compounds read low 0.906 | locus YNL209W, strain ssb2, active compounds read low 0.992 | locus YNL233W, strain BNI4, active compounds read low 1 | locus YNL248C, strain rpa49, active compounds read low 1 | locus YNL250W, strain rad50, active compounds read low 1.06 | locus YNL271C, strain bni1, active compounds read low 1.01 | locus YNL298W, strain CLA4, active compounds read low 1.04 | locus YNL322C, strain KRE1 (second series), active compounds read low 0.989 | locus YNR049C, strain mso1, active compounds read low 1 | locus YNR052C, strain pop2, active compounds read low 1.02 | locus YOL006C, strain TOP1, active compounds read low 1.18 | locus YOL012C, strain htz1 1.11 | locus YOL147C, strain pex11, active compounds read low 1.01 | locus YOR001W, strain rrp6, active compounds read low 0.992 | locus YOR061W, strain CKA2, active compounds read low 1.01 | locus YOR069W, strain VPS5, active compounds read low 1 | locus YOR070C, strain gyp1, active compounds read low 0.981 | locus YOR080W, strain dia2, active compounds read low 1.01 | locus YOR083W, strain WHI5, active compounds read low 0.977 | locus YOR106W, strain vam3, active compounds read low 0.9 | locus YOR136W, strain idh2, active compounds read low 1.01 | locus YOR144C, strain elg1, active compounds read low 1.01 | locus YOR184W, strain ser1, active compounds read low 1.01 | locus YOR231W, strain MKK1, active compounds read low 0.948 | locus YOR265W, strain rbl2, active compounds read low 0.988 | locus YOR270C, strain vph1, active compounds read low 0.903 | locus YOR290C, strain snf2, active compounds read low 0.979 | locus YOR316C, strain cot1, active compounds read low 1.03 | locus YPL078C, strain atp4, active compounds read low 0.994 | locus YPL106C, strain sse1, active compounds read low 1.04 | locus YPL240C, strain hsp82, active compounds read low 0.991 | locus YPL241C, strain CIN2, active compounds read low 1.01 | locus YPL256C, strain CLN2, active compounds read low 0.934 | locus YPR119W, strain clb2, active compounds read low 1.02 | locus YPR141C, strain kar3, active compounds read low 1 | locus YPR163C, strain tif3, active compounds read low 0.953 | locus YPR167C, strain met16, active compounds read low 1.02 | strain wtn01, active compounds read low 0.992
active: locus YDR137W, strain rgp1, active compounds read low 0.79 | locus YDR392W, strain spt3, active compounds read low 0.455 | locus YER155C, strain BEM2 (second series), active compounds read low 0.734 | locus YLR113W, strain HOG1, active compounds read low 0.844 | locus YLR262C, strain YPT6 (second series), active compounds read low 0.341 | locus YLR320W, strain mms22, active compounds read low 0.852 | locus YNL071W, strain lat1, active compounds read low 0.626 | locus YNL307C, strain MCK1, active compounds read low 0.858 | locus YPL051W, strain arl3, active compounds read low 0.891
